The source of these data is the supplement of paper PMC10011410.

± gives the standard deviation of the averaged measurements.

This assay relates to AmpC beta-lactamase (E. coli). Put plainly: AmpC inhibition relative to DMSO; higher = more inhibition. How it is done: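 Aggregation counter-screen: inhibition of E. coli AmpC beta-lactamase (5 nM, nitrocefin substrate, 50 mM sodium phosphate pH 7.0, RT, 5 min) by KAT inhibitors at 4, 11, 33 and 100 uM, with or without 0.01% Triton X-100. Percent inhibition is relative to DMSO controls. Four technical replicates.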

Where [1] appears, read: 4 µM, detergent: 0.01% Triton X-100.
[2] abbreviates: 11 µM, detergent: 0.01% Triton X-100.
Where [3] appears, read: 33 µM, detergent: 0.01% Triton X-100.
Setting [4] is: 100 µM, detergent: 0.01% Triton X-100.
Where [5] appears, read: 100 µM, detergent: no detergent.

For the compound `CCCCCCCc1ccc(CCc2cccc(O)c2C(=O)O)cc1`, the AmpC inhibition was 1.37 ± 5% under setting [1]; -4.68 ± 3.5% (4 µM, detergent: no detergent); 8.12 ± 2.9% under setting [2]; 61 ± 10% (11 µM, detergent: no detergent); 9.04 ± 3.8% under setting [3]; 97.2 ± 1.9% (33 µM, detergent: no detergent). Moreover, the AmpC inhibition is 8.27 ± 3.7% under setting [4] and 99.4 ± 1.4% under setting [5].
Regarding `CCCC1(c2ccccc2)NC(=O)N(CC(=O)N(C)Cc2c(F)cccc2Cl)C1=O` (stereo not given), the AmpC inhibition is 14.2 ± 2.9% under setting [1]; -1.7 ± 2% (4 µM, detergent: no detergent); 7.15 ± 9.5% under setting [2]; 11.6 ± 7.8% (11 µM, detergent: no detergent); 6.15 ± 7.3% under setting [3]; 5.75 ± 6.8% (33 µM, detergent: no detergent). The AmpC inhibition runs as follows: under setting [4], 6.78 ± 1.8%; under setting [5], 3.79 ± 0.91%.
`COc1ccc(/C(Cl)=C(\C=O)c2ccc(OC)cc2)cc1`: the AmpC inhibition under setting [1] was 2.6 ± 2.4%; the AmpC inhibition (4 µM, detergent: no detergent) came to 17.8 ± 21%; the AmpC inhibition under setting [2] was determined as 4.97 ± 1.2%; the AmpC inhibition (11 µM, detergent: no detergent) worked out at 3.2 ± 5.5%; the AmpC inhibition under setting [3] stood at 1.35 ± 3.3%; the AmpC inhibition (33 µM, detergent: no detergent) is -9.16 ± 9.6%. Moreover, the AmpC inhibition is -4.79 ± 8.1% under setting [4] and 1.57 ± 3.4% under setting [5].
Consider `COc1cc(/C=C/c2cc(/C=C/c3ccc(O)c(OC)c3)n(-c3ccc(C(=O)[O-])cc3)n2)ccc1O.[Na+]`, for which the AmpC inhibition was 1.31 ± 3% under setting [1]; -4.8 ± 14% (4 µM, detergent: no detergent); 2.98 ± 1.9% under setting [2]; -29.6 ± 5.8% (11 µM, detergent: no detergent); 4.87 ± 2.2% under setting [3]; -38.3 ± 23% (33 µM, detergent: no detergent). Further, the AmpC inhibition is 2.96 ± 6% under setting [4] and -2.93 ± 15% under setting [5].
Consider `CC1(C)CCC2=C(O1)c1ccccc1C(=O)C2=O`, for which the AmpC inhibition by setting is: under setting [1], 10.1 ± 3.2%; (4 µM, detergent: no detergent) 0.565 ± 6.8%; under setting [2], 2.63 ± 1.6%; (11 µM, detergent: no detergent) -4.82 ± 5.1%; under setting [3], 6.33 ± 3.7%; (33 µM, detergent: no detergent) -16.2 ± 7.7%. The AmpC inhibition is, setting by setting: under setting [4], -0.871 ± 3.1%; under setting [5], 4.94 ± 2%.
